# aSyn 5UTR act = Activators via SNCA 5'UTR binding, MLPCN | activity score, % (tested at 7.5 µM), hits read low | 7.1% of 300,000 active | alpha-synuclein 5'UTR reporter, activators screen; in the data active = activity score below about -60%
# Hits are given with their value; - = inactive. Not all results are given here.
SMILES,aSyn 5UTR act
O=c1cc(NS(=O)(=O)c2ccccc2)nc(SCc2ccccc2Cl)[nH]1,-
Cc1cccc(NC(=O)COc2ccc(Br)cc2)n1,-71
CN1CCN(C2Cc3cc(Cl)ccc3Sc3cc(F)ccc32)CC1 (stereo not drawn),-
C=CCn1c(O)c(N=NC(=S)Nc2ccccc2F)c2ccccc21,-
CC(CNS(=O)(=O)c1cc(Cl)ccc1Cl)CN(C)C (stereo not drawn),-159
COCCCNC(=O)COC(=O)c1ccc(-c2nc3ccccc3s2)s1,-68
Nc1ccccc1-c1nnc(SCc2ccccc2Cl)[nH]c1=O,-69
CCN(CC)S(=O)(=O)c1cccc(-c2nc3n(n2)Cc2ccccc2-3)c1,-86
CC(=O)N1CCN(c2ccc(NC(=O)c3ccco3)cc2)CC1,-83
Cc1ccc(/C=N/N2CCN(c3ccccn3)CC2)cc1,-105.3
Cc1cc(=O)oc2cc(NC(=O)C3CCCC3)ccc12,-85
O=C(N/N=C/c1ccco1)c1cc(-c2ccc3ccccc3c2)n[nH]1,-75
CCCS/C(N)=N/N=C/c1ccccc1O,-198.1
COc1cccc(C(=O)Nc2ccc(C(F)(F)F)n(C)c2=O)c1,-71
Cc1ccc(C(=O)NC(=S)Nc2ccc(-c3cc4ccccc4oc3=O)cc2)c(C)c1,-
COc1ccc(C2=NN3C(C2)c2ccccc2OC3c2cccs2)cc1 (stereo not drawn),-190
CCCC(=O)Nc1ccc2oc(-c3ccc(OC)c(Br)c3)nc2c1,-118
O=C(COc1ccccc1CNCc1ccccc1)Nc1ccccc1,-91
N/C(=N\OC(=O)/C=C/c1ccccc1)c1ccccc1,-242.6
O=[N+]([O-])c1ccc(Sc2cccc[n+]2[O-])c2nonc12,-
O=[N+]([O-])/C=C/c1cn(Cc2ccc(F)cc2)c2ccccc12,-
COc1cc(/C=C/[N+](=O)[O-])ccc1OCc1cccc(C(=O)O)c1,-
O=C(COc1ccccc1)Nc1nc2ccccc2[nH]1,-150.3
CCOC(=O)c1sc(/N=C/c2c(O)ccc3ccccc23)cc1C,-73
O=C(OCC(=O)N1CCCC1)c1ccccc1O,-85
SMILES,aSyn 5UTR act
COc1cc(/C=C(/C(=O)c2cccs2)c2nc3ccccc3[nH]2)ccc1O,-86.0
N/C(=N\OC(=O)c1ccc(Br)cc1)c1cccc([N+](=O)[O-])c1,-179
COc1ccc(/C=C2\SC(=S)N(CCCC(=O)N3CCCCC3CCO)C2=O)cc1 (stereo not drawn),-
CCC(C)c1ccc(NC(=S)NN2CCOCC2)cc1 (stereo not drawn),-99
Cc1ccc(OCc2ccc([N+](=O)[O-])cc2)c([N+](=O)[O-])n1,-115
CCOc1ccc(C(=O)c2ccc(OCC)c(N)c2)cc1N,-69.6
Cc1ccc2c(c1)COc1c3ccc(C(=O)N[C@@H](CO)C(C)C)cc3nn1-2,-143.5
O=C(Nc1cccc(-c2nc3ccccc3s2)c1)c1cc(-n2cnnc2)ccc1Cl,-85
Nc1ccc2nc(NC(=O)C3CCCCC3)sc2c1,-124
C=CCn1cccc(C(=O)Nc2ccc(C)cc2)c1=O,-133
CCOc1ccc(NC(=S)NC(=O)c2c(Br)cnn2C)c([N+](=O)[O-])c1,-115.2
COc1cc(/C=C/c2ccc3cccc(O)c3n2)cc(Br)c1OC,-81.1
CCc1cc(CNC(=O)c2cc(COc3ccc(C)nc3)on2)on1,-73
O=C(NCCSc1ccccc1)c1cncc(Br)c1,-132
CCn1c(C)nc2cc(C(=O)NNC(=S)Nc3ccccc3)ccc21,-164
CC1CCN(CC(CS(=O)(=O)c2ccc([N+](=O)[O-])cc2)N2CCC(C)CC2)CC1 (stereo not drawn),-66
Cc1sc(NC(=O)c2ccccc2F)c(CN2CCCCC2C)c1C (stereo not drawn),-296
CC(C)CN1CCN(Cc2cnc(-c3ccc(Cl)cc3)nc2)CC1CCO (stereo not drawn),-78.1
CC1Oc2ccccc2C=C1/C=C1/SC(N2CCOCC2)=NC1=O (stereo not drawn),-107.7
c1csc(-c2nc3ccccc3s2)c1,-147.7
N/C(=N\OC(=O)c1ccccc1[N+](=O)[O-])c1cccnc1,-96.9
C/C(=N\Nc1nc2ccccc2[nH]1)c1ccc2c(c1)OCO2,-124
Cc1ccc(COc2ccc(C)nc2[N+](=O)[O-])cc1,-118
NC(=S)N=Nc1ccc(NN=C(N)N)cc1,-
CCOC(=O)C1CCN(C(=O)CN2C(=O)COc3ccc(C(C)(C)C)cc32)CC1,-111
SMILES,aSyn 5UTR act
Cc1sc(NC(=O)Nc2ccccc2)c(C(N)=O)c1C,-161
C(=N\n1cnnc1)/c1ccc(OCc2cccc3ccccc23)cc1,-109.5
N/C(=N\OC(=O)CSc1ccccc1)c1ccccn1,-88
O=C(Nc1cccc(F)c1)c1ccc(Br)o1,-66
CNC(=O)COC(=O)c1ccc(-c2nc3ccccc3s2)s1,-161
O=C(Nc1nnc(CCc2ccccc2)s1)c1cccs1,-80
CC(=O)Nc1sc(C)c(C)c1C(=O)OCCOc1ccccc1,-130
CCn1c2ccccc2c2cc(Nc3cc(C)nc4ncnn34)ccc21,-
C/C(=N\Nc1nc2ccc(Cl)cc2o1)c1ccccc1,-66
Cn1cccc1C(=O)OCc1cc(Cl)cc2c1OCOC2,-80
CCc1cc(C(=O)Nc2ccccc2)cs1,-134.4
NC(=O)CSc1nc(C2CC2)nc2sc3c(c12)CCCC3,-109
O=[N+]([O-])c1cccc(-c2csc(N/N=C/c3cccc(O)c3)n2)c1,-216
O=S(=O)(c1ccc(N2CCCC2)cc1)C(F)(F)F,-149
CCOc1ccc(NC(=S)Nc2cc(OC)c(Cl)cc2OC)cc1,-89.9
Cc1cc(C(c2nnnn2Cc2ccccc2)N2CCOCC2)c(C)n1-c1ccc2c(c1)OCO2 (stereo not drawn),-315
Cc1ccc(-c2csc(NC(=O)COC(=O)c3cccc(S(=O)(=O)N4CCOCC4)c3)n2)cc1,-93
CCN(CC)S(=O)(=O)c1ccc(Cl)c(C(=O)Oc2cccc(-c3cnc4ccccc4n3)c2)c1,-90
CC(=O)c1sc(N/N=C/c2cccc([N+](=O)[O-])c2)nc1C,-170
O=C(CCc1ccccc1)n1nc(-c2ccccc2)nc1NCc1ccco1,-67
Cc1ccc2nc(COc3ccc(Cl)cc3)cc(=O)n2c1,-108.5
COc1ccc(/C=N/n2cc(-c3ccccc3)nc2N)cc1,-134
CC1=NN(C(N)=S)C(=O)C1N=Nc1ccc(Br)cc1 (stereo not drawn),-114.5
COc1ccc(-c2cc3ncnc(Cl)c3s2)cc1,-69
COc1ccc(C2CC(c3ccc(Br)cc3)=NN2C(=S)Nc2ccccc2)cc1 (stereo not drawn),-78
SMILES,aSyn 5UTR act
COc1ccc(C(=O)Nc2cc3c4c(c2)CC(=O)N4CCC3)c(OC)c1,-90
CCOc1ccc(-n2c(SCc3ccc([N+](=O)[O-])cc3)nnc2-c2ccccc2)cc1,-
CC(=O)CSc1ccc(-c2nc3ccccc3[nH]2)cn1,-72.0
Cc1cc2nc(N)sc2cc1C,-64
Cc1ccc(C(=O)NC(=S)NCC2CCCO2)cc1 (stereo not drawn),-147
Cc1occc1C(=O)N/N=C/C(Br)=C\c1ccccc1,-108
O=C(Nc1ccccc1Cl)c1ccc([N+](=O)[O-])o1,-139
COc1ccc(-c2cc(-c3ccccc3)n[nH]2)c(O)c1,-216.8
CCN(CC)S(=O)(=O)c1ccc(C)c(C(=O)Oc2cccc(-c3cnc4ccccc4n3)c2)c1,-178
Cc1cc(=O)n(C(NC(=O)c2ccccc2)C(=O)c2ccccc2)cn1 (stereo not drawn),-84
O=C(Nc1cccnc1Cl)c1noc2c1CCc1ccccc1-2,-124
CCc1cc(C(=O)NNC(=S)Nc2ccccc2C)cs1,-147.4
O=C(/C(=C(\O)c1ccccc1)c1nc2ccccc2[nH]1)c1ccccc1,-107.8
Cc1ccc(C(=O)NCCSC(C)(C)C)cc1[N+](=O)[O-],-119
Cc1cccc(OCC(=O)Nc2sc3c(c2C#N)CCC3)c1,-100
Fc1ccc(CNc2ncnc3c2cnn3-c2ccccc2)cc1,-70.9
Cc1c(C(=O)Nc2cc(F)cc(F)c2)cnn1-c1ccccc1,-187
COc1ccc(OC)c(NC(=O)c2ccccc2OC(C)=O)c1,-68.9
O=C(Nc1nccs1)c1ccc(-c2ccccc2Cl)o1,-286
O=C(Nc1ccn(Cc2ccccc2F)n1)c1ccc(COc2ccc(Br)cc2)cc1,-68.5
COc1ccc(-n2c(C)nc3c(cnn3-c3ccc(C)c(C)c3)c2=O)cc1,-84.9
